This passage reports Potency and viability (% of control) results from PubChem BioAssay (NCATS).

Inconclusive results are not listed. Entries that show only a call come without a potency. Unmarked numbers belong to inactive results. Active and inactive are the calls of the source. The call rests on the fitted dose curve; in most records, active means well fitted cell-killing curve with a large enough effect; inconclusive means small, poorly fitted or top-dose-only effect, or effect the other way; inactive means no such curve, though single readings can be large or run the other way.
Potency means the concentration at half of the fitted maximal effect.

The nature of the assay: Viability qHTS for spleen associated tyrosine kinase inhibitor (SYKi) naive MV4-11 cells (AID 1963823). Further: nearly all actives have a fitted effect of over 40% in size. The conditions noted are these: MV4-11 AML viability, CellTiter-Glo luminescence, 72 h; series mostly up to 45 µM. The method in brief:
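CellTiter-Glo luminescence, 10 min room-temperature incubation, gave viability. Cells: naive MV4-11 (500/well), treated 72 hr at 37 C, 5% CO2.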
(qHTS replaces the single test concentration by a dilution series.)
Consider `[N-]=[N+]=N[C@]1(CO)O[C@@H](n2ccc(N)nc2=O)[C@@H](O)[C@@H]1O`, for which the Potency result is “inactive”.
Take `Cc1ncc([N+](=O)[O-])n1C[C@H](O)CN1CCOCC1`: the Potency result was “inactive”.
On to `C=C1C[C@]23C[C@H]1CC[C@H]2[C@@]12CC[C@H](O)[C@@](C)(C(=O)O1)[C@H]2[C@@H]3C(=O)O`, for which the Potency result is “inactive”.
Take `CC(NC(=O)Cc1cc(F)cc(F)c1)C(=O)NC1C(=O)N(C)c2ccccc2-c2ccccc21` (stereo not given): the Potency is 5.17 µM (active).
On the same count and under the same terms, the result for `O=C(Nc1cnc(Cl)nc1)c1ccc(F)c(F)c1` reads “inactive”; that for `Cc1cc(CO)c(O)c(C(=O)CC2CC(=O)NC(=O)C2)c1`, “inactive”.
On to `C[C@H]1C(=O)N2c3ccccc3[C@@]3(O)C[C@@H]4C(=O)N[C@](C)(c5nc6ccccc6c(=O)n54)N1[C@@H]23`, for which the Potency entry is “inactive”.
For the molecule `C=C(C)C(=O)OC1[C@@H]2C(=C)C(=O)O[C@@H]2C[C@@H](C)[C@@H]2C=CC(=O)[C@@]12C` (stereo not given in full), the Potency was 2.27 µM (active).
As to `COc1cc([C@@H](O[C@@H]2O[C@H](CO)[C@@H](O)[C@H](O)[C@H]2O)[C@@H]2CO[C@H](c3ccc(O)c(OC)c3)[C@H]2CO)ccc1O`, the Potency result is “inactive”.
As for `N#CC1C(=O)Nc2scc(-c3ccc(-c4ccccc4O)cc3)c2C1=O` (stereo not given), the Potency result was “inactive”.
Same read-out and setting: the result for `C=C1C(=O)OC2/C=C(\COC(C)=O)CC/C=C(\C=O)CC(OC(=O)C(C)CC)C12` (stereo not given) reads 1.59 µM (active); that for `CC1OC(O[C@H]2CC[C@@]3(C)C(CC[C@]4(C)C3CC=C3C5CC(C)(C)CC[C@]5(C(=O)OC5OC(CO)C(OC6OC(COC7OCC(O)C(O)C7O)C(O)C(O)C6O)C(O)C5O)CC[C@]34C)C2(C)C)C(O)C(O)C1OC1OCC(OC2OCC(O)C(O)C2O)C(O)C1O` (stereo not given in full), 0.155 µM (active).
For `CC(=O)[C@H]1CC[C@H]2[C@@H]3CC=C4C[C@@H](OS(=O)(=O)O)CC[C@]4(C)[C@H]3CC[C@]12C`, the Potency result was “inactive”.
Turning to `COc1cc(/C=C/C(=O)O[C@H]2[C@@H]3C=CO[C@@H](O[C@@H]4O[C@H](CO)[C@@H](O)[C@H](O)[C@H]4O)[C@@H]3[C@@]3(CO)O[C@@H]23)ccc1O`, the Potency entry is “inactive”.
With `CC1CCC2C(C)(C)C(O)C(O)CC2(C)C12Cc1c(O)cc(CO)c(C=O)c1O2` (stereo not given), the Potency result is “inactive”.
Still for that read-out and setting: the result for `COc1ccc(CNC(=O)c2sc3nc(C)cc(C)c3c2N)cc1` reads “inactive”; that for `O=C(c1c2ccccc2cc2ccccc12)N1CCC(N2CCC[C@@H](C(=O)N3CCOCC3)C2)CC1`, “inactive”.
As to `O=c1[nH]c2ccccc2n1CCCN1CCN(C(c2ccccc2)c2ccccc2)CC1`, the Potency was 15 µM (active).
With `CCC(CC)C(=O)Nc1sc2c(c1C#N)CCC(C(C)(C)CC)C2` (stereo not given), the Potency was 2.06 µM (active).
`C[C@@H]1O[C@@H](O[C@H]2[C@H](O)[C@@H](O)[C@H](OC[C@H]3O[C@@H](OC(=O)[C@]45CCC(C)(C)C[C@H]4C4=CCC6[C@@]7(C)CC[C@H](O[C@@H]8OC[C@H](O)[C@H](O[C@@H]9O[C@H](CO)[C@@H](O)[C@H](O)[C@H]9O)[C@H]8O)[C@@](C)(CO)C7CC[C@@]6(C)[C@]4(C)CC5)[C@H](O)[C@@H](O)[C@@H]3O)O[C@@H]2CO)[C@H](O)[C@H](O)[C@H]1O` (stereo not given in full): the viability (% of control) is 98% [at 9.25 µM].
`CCCC(=O)c1cc(O)c(O)cc1O`: the Potency result is “inactive”.
Still for that read-out and setting: the result for `O=C(NCc1nc2ccccc2c(=O)n1-c1ccc(F)cc1)Nc1ccc(Cl)c(C(F)(F)F)c1` reads 23.1 µM (active).
Still for that read-out and setting: then `O=C(O)c1cc(O[C@@H]2O[C@H](CO[C@@H]3OC[C@@H](O)[C@H](O)[C@H]3O)[C@@H](O)[C@H](O)[C@H]2O)c2ccccc2c1O`, with “inactive”; and `CC(C)=CCC[C@](C)(O[C@@H]1O[C@H](CO)[C@@H](O)[C@H](O)[C@H]1O)[C@H]1CC[C@]2(C)[C@@H]1[C@H](O)CC1[C@@]3(C)CC[C@H](O)C(C)(C)C3[C@@H](O[C@@H]3O[C@H](CO)[C@@H](O)[C@H](O)[C@H]3O)C[C@]12C` (stereo not given in full), with “inactive”; and `O=C(O)c1ccc(N2C(=O)/C(=C/c3ccc(-c4ccc([N+](=O)[O-])cc4)o3)C=C2c2ccccc2)cc1`, with “inactive”.
Still for that read-out and setting: then `O=C(NCCN1CCCC1)c1cc(-c2ccc(CN3CCOCC3)cc2)nc2ccc(F)cc12`, with “inactive”; and `CC1CCC2(OC1)OC1CC3C4CCC5C[C@@H](O[C@@H]6O[C@H](CO[C@@H]7OC[C@@H](O)[C@H](O)[C@H]7O)[C@H](O)[C@H](O)[C@H]6O)CC[C@]5(C)C4CC[C@]3(C)C1C2C` (stereo not given in full), with “inactive”.
`CC(=O)/C=C/C1(O)C(C)=CC(=O)CC1(C)C` (stereo not given): the Potency result is “inactive”.
Regarding `CN1CCC(c2c[nH]c3ccc(NC(=O)c4ccc(F)cc4)cc23)CC1`, the Potency result is “inactive”.
Consider `C[C@H]1[C@H](C)CC[C@]2(C(=O)O)CC[C@]3(C(=O)O)C(=CCC4[C@@]5(C)CC[C@H](O[C@@H]6O[C@@H](C)[C@H](O)[C@@H](O)[C@H]6O)C(C)(C)C5CC[C@]43C)[C@H]12` (stereo not given in full), for which the Potency entry was “inactive”.
In the case of `Cc1occc1C(=O)n1ccnc1`, the Potency result was “inactive”.
Consider `C=C1CC[C@H]2C(=C)CC[C@H]3C(=C)C(=O)O[C@@H]3[C@@H]12`, for which the Potency was 4.11 µM (active).
Consider `CC1=C2C3OC(=O)C(C)C3(O)CCC2(C)CCC1` (stereo not given), for which the Potency entry was “inactive”.
For the molecule `COc1ccc(CCC(=O)c2c(O)cc(O)cc2O[C@@H]2O[C@H](CO)[C@@H](O)[C@H](O)[C@H]2O)cc1`, the Potency was 7.96 µM (active).
Still for that read-out and setting: then `C[C@H]1[C@H](C)CC[C@]2(C(=O)O)CC[C@]3(C(=O)O)C(=CCC4[C@@]5(C)CC[C@H](O[C@@H]6O[C@H](C)[C@@H](O)[C@H](O)[C@H]6O)C(C)(C)C5CC[C@]43C)[C@H]12` (stereo not given in full), with “inactive”; and `C=C(C)C(=O)OC1CC(CO)CCC/C(CO)=C/C2OC(=O)C(=C)C21` (stereo not given), with 1.61 µM (active); and `CCn1cc(NC(=S)Nc2cc(Cl)ccc2OC)c(C(N)=O)n1`, with “inactive”.
The same measure, in the same setting: then `CC/C(C)=C/C(=O)OC1C(OC2(C)CCC3C(C4C(C)CCC42)C3(C)C)OC(C)C(O)C1O` (stereo not given), with 8.93 µM (active); and `C=C1CC2[C@]3(C)C(=C(O)C(=O)[C@@]2(C)[C@]2(C(=O)OC)C(=O)C(C)OC(=O)[C@@]12C)C(C)(C)C(=O)CC3O` (stereo not given in full), with “inactive”.
For the molecule `Cn1ccc(NC(=O)c2cc(Oc3ccc(C(=O)N4CCC4)c(F)c3)c3c(c2)OC(C)(C)C3)n1`, the Potency result was “inactive”.
